Assay results reported in ChEMBL document CHEMBL1201862, “PubChem BioAssay data set” (2004).
In all, about 400,000 compounds went through this assay and about 2,100 (0.53%) were called active. Another 14% or so got no clear call; they are omitted. The sample holds actives, similar compounds and a random draw of the others, so the mix is not that of the screen. No rule for the calls is given here.

What follows are compounds tested against Ataxin-2 (Homo sapiens) (UniProt Q99700) (assay: qHTS for Inhibitors of ATXN expression.).
Assay type: functional

Sequence of Ataxin-2 (Homo sapiens) (Q99700 whole entry): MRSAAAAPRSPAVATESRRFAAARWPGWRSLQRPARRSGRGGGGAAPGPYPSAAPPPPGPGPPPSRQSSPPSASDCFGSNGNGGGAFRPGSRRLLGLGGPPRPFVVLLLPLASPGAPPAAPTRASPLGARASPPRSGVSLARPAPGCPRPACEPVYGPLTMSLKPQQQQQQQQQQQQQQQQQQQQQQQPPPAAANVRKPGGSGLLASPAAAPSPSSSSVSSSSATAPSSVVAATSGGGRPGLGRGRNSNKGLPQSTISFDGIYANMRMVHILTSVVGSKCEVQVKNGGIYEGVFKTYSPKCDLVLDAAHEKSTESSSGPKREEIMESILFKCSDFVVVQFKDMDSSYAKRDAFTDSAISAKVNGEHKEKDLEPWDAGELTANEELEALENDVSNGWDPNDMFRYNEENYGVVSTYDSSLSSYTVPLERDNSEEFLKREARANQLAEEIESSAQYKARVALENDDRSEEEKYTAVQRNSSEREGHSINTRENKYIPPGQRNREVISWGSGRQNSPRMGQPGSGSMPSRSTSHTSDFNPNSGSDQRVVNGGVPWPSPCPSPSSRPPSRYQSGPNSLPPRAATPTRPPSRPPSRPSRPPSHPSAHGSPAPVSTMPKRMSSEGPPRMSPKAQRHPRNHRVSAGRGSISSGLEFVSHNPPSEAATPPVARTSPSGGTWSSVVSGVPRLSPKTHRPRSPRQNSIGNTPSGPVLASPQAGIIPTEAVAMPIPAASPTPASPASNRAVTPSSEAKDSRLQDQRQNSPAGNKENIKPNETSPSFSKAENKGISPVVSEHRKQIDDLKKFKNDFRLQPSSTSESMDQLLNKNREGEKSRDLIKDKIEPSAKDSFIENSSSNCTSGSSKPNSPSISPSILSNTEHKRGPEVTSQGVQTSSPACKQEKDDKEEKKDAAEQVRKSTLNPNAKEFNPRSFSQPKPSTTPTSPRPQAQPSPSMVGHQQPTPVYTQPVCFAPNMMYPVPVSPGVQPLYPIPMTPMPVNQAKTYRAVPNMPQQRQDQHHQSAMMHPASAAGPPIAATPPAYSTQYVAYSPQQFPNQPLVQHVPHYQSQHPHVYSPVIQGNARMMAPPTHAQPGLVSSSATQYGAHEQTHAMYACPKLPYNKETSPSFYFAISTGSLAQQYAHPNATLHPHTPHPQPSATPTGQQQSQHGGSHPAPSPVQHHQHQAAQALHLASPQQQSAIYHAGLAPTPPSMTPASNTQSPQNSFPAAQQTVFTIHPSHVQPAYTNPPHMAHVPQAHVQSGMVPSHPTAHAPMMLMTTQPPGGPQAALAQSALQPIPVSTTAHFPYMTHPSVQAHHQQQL

| Structure (SMILES) | Potency |
| --- | --- |
| Clc1cccc2sc(N3CCN(c4ccccc4)CC3)nc12 | inactive |
| CCOC(=O)c1c(NC(=O)c2nn(C)cc2[N+](=O)[O-])sc(C)c1C | inactive |
| COc1ccccc1-c1cc(C(F)(F)F)nc(S(=O)(=O)CCCC(=O)NCc2ccc(F)cc2)n1 | 26.7 µM (active) |
| CC(CCc1ccccc1)NCC(O)c1cccc([N+](=O)[O-])c1 (stereo not given) | inactive |
| COc1cc(OC)c(NC(=O)C(C)n2nc(-c3ccc(C)c(C)c3)ccc2=O)cc1Cl (stereo not given) | 35.5 µM (active) |
| CC(=O)Oc1c(-c2ccco2)oc2ccccc2c1=O | inactive |
| CCc1nonc1NC(=O)COc1cc(C)c(Cl)c(C)c1 | inactive |
| O=C(c1ccc2nc(-c3ccccc3)c(-c3ccccc3)nc2c1)N1CCCCC1 | inactive |
| c1cncc(-c2nc(N3CCOCC3)c3c4c(sc3n2)CCC4)c1 | inactive |
| CCn1c(=O)c(C(=O)NCc2ccc3c(c2)OCO3)c(O)c2ccccc21 | inactive |
| CSc1nc2sc3c(c2c(=O)n1CC(C)C)CC(C)(C)OC3 | inactive |
| Cc1occc1-c1nnc(SCC(=O)NC2CCCCC2)o1 | inactive |
| N=C1C=CC(=C(c2ccc(N)cc2)c2ccc(N)cc2)C=C1 | 28.2 µM (active) |
| CN(C)/C=C1\C=C2C(=O)c3ccccc3N2C1=O | inactive |
| CCOC(=O)c1cc2c(=O)n3ccccc3nc2n(Cc2ccco2)/c1=N/C(=O)c1ccccc1OC | inactive |
| COc1ccc(C2=NN(C(=O)COC(=O)c3ccc(S(C)(=O)=O)c([N+](=O)[O-])c3)C(c3ccco3)C2)cc1 (stereo not given) | 23.8 µM (active) |
| COc1ccc(C(=O)NCCNc2nc3ccc(C)cc3cc2C#N)cc1OC | inactive |
| CSc1nn(Cc2ccc(Br)cc2)c(N(C(C)=O)C(C)=O)c1S(=O)(=O)c1ccccc1 | 28.2 µM (active) |
| O=C(O)c1ccccc1Cc1nc(O)c2ccc(Cl)cc2n1 | inactive |
| Cn1c(/C=C(\C#N)C(N)=S)ccc1-c1ccc(Br)cc1 | 11.2 µM (active) |
| COCCCn1c(=N)c(C(=O)NCc2ccco2)cc2c(=O)n3cccc(C)c3nc21 | inactive |
| NS(=O)(=O)c1ccc(NCc2cnc3ccccc3c2)cc1 | inactive |
| CSCCC(NC(=O)/C(=C/c1ccc2c(c1)OCO2)NC(=O)c1cccc([N+](=O)[O-])c1)C(=O)O (stereo not given) | inactive |
| C[C@@H]1O[C@H](O[C@@H]2[C@H](C)O[C@H](O[C@@H]3[C@H](C)O[C@H](O[C@H]4CC[C@]5(C)[C@@H](CC[C@@H]6[C@H]5C[C@@H](O)[C@]5(C)[C@@H](C7=CC(=O)OC7)CC[C@]65O)C4)C[C@@H]3O)C[C@@H]2O)C[C@H](O)[C@@H]1O | 0.224 µM (active) |
| CCn1c(=N)c(C(=O)NC2CCCCC2)cc2c(=O)n3cc(C)ccc3nc21 | inactive |
